Bioassay records as filed in PubChem.
MEKK3 PB1 HTS – MEKK3-MEK5 PB1 interaction, increase or decrease | Q99759 | bead-based flow cytometry, Alexa488-MEK5 binding to MEKK3; actives lie on both sides; 0 = blocked by unlabeled MEK5, 100 = vehicle | binding response (% of control), % at 10 µM | 290,000 tested, 1.4% active | AID 1529;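 active = binding response more than 3 SD above or below the average of its plate-row segment, actives on both sides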;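 note: Alexa488 bead fluorescence after subtracting the streptavidin-only scavenger bead signal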
Target sequence (Q99759 whole entry, looked up): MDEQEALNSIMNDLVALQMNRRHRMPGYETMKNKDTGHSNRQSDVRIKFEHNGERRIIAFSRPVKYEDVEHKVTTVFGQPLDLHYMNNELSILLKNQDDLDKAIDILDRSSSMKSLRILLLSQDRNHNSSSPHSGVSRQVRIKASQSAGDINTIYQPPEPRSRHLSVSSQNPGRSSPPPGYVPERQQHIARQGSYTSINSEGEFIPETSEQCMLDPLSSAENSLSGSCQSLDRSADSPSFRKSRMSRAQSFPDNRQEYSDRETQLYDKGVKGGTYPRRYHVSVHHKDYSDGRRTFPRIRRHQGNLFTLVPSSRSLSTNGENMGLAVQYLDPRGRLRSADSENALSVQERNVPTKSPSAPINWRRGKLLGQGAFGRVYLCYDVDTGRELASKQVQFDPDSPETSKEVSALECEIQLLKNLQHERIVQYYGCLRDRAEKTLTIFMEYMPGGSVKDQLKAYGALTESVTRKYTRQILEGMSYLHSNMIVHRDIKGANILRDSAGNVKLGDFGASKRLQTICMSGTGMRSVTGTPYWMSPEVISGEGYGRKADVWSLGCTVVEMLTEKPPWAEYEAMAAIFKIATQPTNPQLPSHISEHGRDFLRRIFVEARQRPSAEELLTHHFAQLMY
FID counter – displaces DNA intercalator in HCV helicase counter-screen; DNA fluorescent intercalator displacement, fluorescence; 290,000 tested, 0.17% active; inhibition, % at 7.9 µM; in the data active = inhibition above about 37%;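 note: 0% = vehicle and 100% = reference compound; higher means more ethidium bromide displaced from hairpin DNA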
MEKK2wt PB1 HTS – raises or lowers MEK5 binding to wildtype human MEKK2 PB1 domain. Q9Y2U5. bead flow cytometry, Alexa488-MEK5 binding to MEKK2 WT; actives lie on both sides. binding response (% of control), % at 10 µM. 290,000 tested, 1.1% active; in the data active = binding response below about 67% or above about 130%
dFosB act – enhances mouse delta FosB homodimer DNA binding. P13346. activation, % at 25 µM. purified delta FosB, TAMRA-CDK5 oligo fluorescence polarization; percent of positive-control signal above neutral wells. 340,000 tested, 0.99% active;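 active = mean activation above about 17%, with every replicate also reaching it, limit read from the data, passing the limit was not always enough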
MEKK2mut PB1 HTS – signal of MEK5 binding to mutant human MEKK2 PB1 domain. bead flow cytometry, Alexa488-MEK5 binding to MEKK2 mutant. percent response, % at 10 µM. 290,000 tested, 0.35% active; in the data active = percent response above about 24%, passing the limit was not always enough
MEKK2wt confirm – raises or lowers MEK5 binding to wildtype human MEKK2, retest; binding response (% of control), % at 10 µM; 5,900 tested, 2.4% active; bead flow cytometry, Alexa488-MEK5 binding to MEKK2 WT; actives lie on both sides; shares compounds with MEKK3 PB1 HTS; in the data active = binding response below about 16% or above about 210%; inactive = in between
MEKK2mut-MEK5 – signal of MEK5 binding to mutant human MEKK2, retest | shares compounds with MEKK3 PB1 HTS | bead flow cytometry, Alexa488-MEK5 binding to MEKK2 mutant | percent response, % at 10 µM | 5,900 tested, 2% active; in the data active = percent response mostly above about 71%, no sharp cut-off; inactive = mostly below about 38%;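 note: higher means compound restores mutant binding toward wildtype level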
MEKK3 confirm – confirmation of inhibitors of MEK5 binding to human MEKK3; bead flow cytometry, Alexa488-MEK5 binding to MEKK3; stronger effect = lower value; binding response (% of control), % at 10 µM; 5,900 tested, 1.8% active; shares compounds with MEKK3 PB1 HTS;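 active = binding response below 72% of control, or above a set upper limit, though filed actives all read lower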;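 note: 100% = DMSO only wells and 0% = binding blocked by excess unlabeled MEK5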
Active calls of the source: *; [ ] = dose if it differs, or a comment. Only some compounds are listed: those with a hit (about 2.9% of all), similar ones and a draw of the others.

How did Cc1nc(SCC(=O)NCC(F)(F)F)c2c(-c3cccs3)csc2n1 do in these assays?
MEKK3 PB1 HTS: 128*; FID counter: -10; MEKK2wt PB1 HTS: 104; dFosB act: -7; MEKK2mut PB1 HTS: 0; MEKK2wt confirm: 96; MEKK2mut-MEK5: -5; MEKK3 confirm: 100

How did CS/C(N)=N/N=C/c1cc(C)ccc1O do in these assays?
MEKK3 PB1 HTS: 61; FID counter: -2; MEKK2wt PB1 HTS: 68; dFosB act: -5; MEKK2mut PB1 HTS: -24

Results for COc1ccc(-c2csc(NC(=O)CN3C(=O)CCC3=O)n2)c(OC)c1 ?
MEKK3 PB1 HTS: 142*; FID counter: -9; MEKK2wt PB1 HTS: 111; dFosB act: 2; MEKK2mut PB1 HTS: 1; MEKK2wt confirm: 97; MEKK2mut-MEK5: -4; MEKK3 confirm: 95

What do the screens show for `O=C(/C=C/c1ccccc1Cl)Nc1ccc(-c2nnc3n2CCCCC3)cc1`?
MEKK3 PB1 HTS: 137*; FID counter: -4; MEKK2wt PB1 HTS: 102; dFosB act: 0; MEKK2mut PB1 HTS: 1; MEKK2wt confirm: 103; MEKK2mut-MEK5: 5; MEKK3 confirm: 107

How did CC(=O)Nc1cccc(-c2cn3ccccc3n2)c1 do in these assays?
MEKK3 PB1 HTS: 90; FID counter: -4; MEKK2wt PB1 HTS: 92; dFosB act: -10; MEKK2mut PB1 HTS: -39

How did CCOc1ccc(/C=C/C(=O)NCc2ccccc2)cc1 do in these assays?
MEKK3 PB1 HTS: 137*; FID counter: -15; MEKK2wt PB1 HTS: 108; dFosB act: -3; MEKK2mut PB1 HTS: 0; MEKK2wt confirm: 109; MEKK2mut-MEK5: 11; MEKK3 confirm: 109

Results for Cc1onc(-c2ccccc2)c1C(=O)Nc1sc2c(c1C#N)CCC2 ?
MEKK3 PB1 HTS: 92; FID counter: -12; MEKK2wt PB1 HTS: 94; dFosB act: -9; MEKK2mut PB1 HTS: -6

How did O=C(O)CCS(=O)(=O)Cc1ccccc1F do in these assays?
MEKK3 PB1 HTS: 2.0*[inhibitor]; FID counter: -1; MEKK2wt PB1 HTS: 2.0*[inhibitor]; dFosB act: 1; MEKK2mut PB1 HTS: -46; MEKK2wt confirm: 108; MEKK2mut-MEK5: 5; MEKK3 confirm: 105

How did CCCC1(CC)C(=O)NC(=O)N=C1N (stereo unspecified) do in these assays?
dFosB act: -1

How did CN(C)CCn1nnc2c(=O)oc3ccccc3c21 do in these assays?
MEKK3 PB1 HTS: 56*[inhibitor]; FID counter: 6; dFosB act: -4; MEKK2mut PB1 HTS: -32; MEKK2wt confirm: 101; MEKK2mut-MEK5: 1; MEKK3 confirm: 102

How did CCCCCCCCCC[n+]1cccc2c3ccccc3ccc21 do in these assays?
MEKK3 PB1 HTS: 119; FID counter: 10; MEKK2wt PB1 HTS: 213*; dFosB act: 13; MEKK2mut PB1 HTS: 10; MEKK2wt confirm: 150; MEKK2mut-MEK5: 22; MEKK3 confirm: 102

Results for O=S(=O)(NC1CC2CCC1C2)c1ccc2c(c1)OCCO2 (stereo unspecified) ?
MEKK3 PB1 HTS: 2.0*[inhibitor]; FID counter: -9; MEKK2wt PB1 HTS: 3.0*[inhibitor]; dFosB act: -1; MEKK2mut PB1 HTS: -26; MEKK2wt confirm: 96; MEKK2mut-MEK5: 1; MEKK3 confirm: 102

How did COC(=O)CCC(=O)OC1(C)C(=O)C=C2C=C(C3CC3)N(Cc3ccc(OC)cc3)C=C2C1=O (stereo unspecified) do in these assays?
MEKK3 PB1 HTS: 100; MEKK2wt PB1 HTS: 96; dFosB act: 0; MEKK2mut PB1 HTS: 6

Results for COc1ccc(CNc2nc(NCc3ccc(OC)cc3)n(C(=O)c3ccccc3[N+](=O)[O-])n2)cc1 ?
MEKK3 PB1 HTS: 99; FID counter: -5; MEKK2wt PB1 HTS: 96; dFosB act: 0; MEKK2mut PB1 HTS: -3

How did C(=C\c1nc(N2CCCC2)c2ccccc2n1)/c1ccccc1 do in these assays?
MEKK3 PB1 HTS: 107; FID counter: 3; MEKK2wt PB1 HTS: 158*; dFosB act: -49; MEKK2mut PB1 HTS: 30; MEKK2wt confirm: 153; MEKK2mut-MEK5: 39; MEKK3 confirm: 111

What do the screens show for `COc1ccc(S(=O)(=O)NC2(C(F)(F)F)NC(=O)N(CCc3ccc(OC)c(OC)c3)C2=O)cc1` (stereo unspecified)?
MEKK3 PB1 HTS: 96; FID counter: -25; MEKK2wt PB1 HTS: 95; dFosB act: 2; MEKK2mut PB1 HTS: 0

How did CCn1nnnc1-c1ccc(OC)c(S(=O)(=O)Nc2ccc(S(N)(=O)=O)cc2)c1 do in these assays?
MEKK3 PB1 HTS: 89; FID counter: 4; MEKK2wt PB1 HTS: 92; dFosB act: -3; MEKK2mut PB1 HTS: -1

How did Cc1ccc(NC(=O)CSc2nnc(COc3ccc(C#N)cc3)n2-c2ccccc2)cc1C do in these assays?
MEKK3 PB1 HTS: 1.0*[inhibitor]; FID counter: -5; MEKK2wt PB1 HTS: 1.0*[inhibitor]; dFosB act: -4; MEKK2mut PB1 HTS: -16; MEKK2wt confirm: 99; MEKK2mut-MEK5: -4; MEKK3 confirm: 95

Results for COc1ccc(NC(=O)NCCCN2CCN(c3ccccc3F)CC2)cc1 ?
MEKK3 PB1 HTS: 96; FID counter: 6; MEKK2wt PB1 HTS: 103; dFosB act: 0; MEKK2mut PB1 HTS: -5

Results for O=C(CN1CCN(S(=O)(=O)c2ccccc2)CC1)Nc1ccccc1C(=O)c1ccccc1 ?
MEKK3 PB1 HTS: 128*; FID counter: -23; MEKK2wt PB1 HTS: 103; dFosB act: 1; MEKK2mut PB1 HTS: 0; MEKK2wt confirm: 104; MEKK2mut-MEK5: -4; MEKK3 confirm: 99

Results for CCN(CC)c1ccc(N=Cc2ccc(N(CC)CC)cc2O)cc1 ?
MEKK3 PB1 HTS: 97; FID counter: -3; MEKK2wt PB1 HTS: 98; dFosB act: -7; MEKK2mut PB1 HTS: 0

How did COc1ccc(S(=O)(=O)N(CC(=O)NC2CC2)c2ccc(C)cc2)cc1 do in these assays?
MEKK3 PB1 HTS: 99; FID counter: -7; MEKK2wt PB1 HTS: 99; dFosB act: -1; MEKK2mut PB1 HTS: 2

What do the screens show for `O=C(Nc1nnc(-c2ccncc2)o1)c1ccccc1`?
MEKK3 PB1 HTS: 124; FID counter: -3; MEKK2wt PB1 HTS: 108; dFosB act: -4; MEKK2mut PB1 HTS: 17
